Consider 19 compounds from ChEMBL document CHEMBL3988442, “University of Dundee, Small-Polar-MMV Screening Library” (2021).

The assay concerns the target T1, Aspartate--tRNA(Asp/Asn) ligase (Mycobacterium tuberculosis (strain ATCC 25618 / H37Rv)) (UniProt P9WFW3).
T1 sequence (whole entry): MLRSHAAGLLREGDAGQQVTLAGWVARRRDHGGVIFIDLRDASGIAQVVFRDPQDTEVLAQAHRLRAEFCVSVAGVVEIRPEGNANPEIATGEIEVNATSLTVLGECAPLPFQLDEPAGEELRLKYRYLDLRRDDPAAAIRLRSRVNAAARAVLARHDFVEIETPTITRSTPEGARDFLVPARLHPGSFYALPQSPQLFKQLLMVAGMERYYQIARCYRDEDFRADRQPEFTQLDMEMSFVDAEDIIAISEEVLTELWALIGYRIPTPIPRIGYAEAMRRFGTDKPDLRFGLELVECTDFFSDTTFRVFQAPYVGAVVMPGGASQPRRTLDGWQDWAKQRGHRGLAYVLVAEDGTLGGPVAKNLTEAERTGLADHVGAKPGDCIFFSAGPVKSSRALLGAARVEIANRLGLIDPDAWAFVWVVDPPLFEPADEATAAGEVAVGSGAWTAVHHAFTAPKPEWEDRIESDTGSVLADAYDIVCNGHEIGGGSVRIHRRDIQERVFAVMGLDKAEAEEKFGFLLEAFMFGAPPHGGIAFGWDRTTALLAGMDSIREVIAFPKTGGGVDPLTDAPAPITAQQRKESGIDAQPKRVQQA
Briefly: Assay for Asp RNA synthetase-1 from Mycobacterium tuberculosis. To be noted: 30 µM. In kind it is functional. Further details: scale not given: in the data most compounds retested in dose-response had high values.
For `O=C(CCc1cc2n(n1)CCCN(C(=O)c1cccnc1)C2)NC1CC1`, the Percent Effect is -2.01%. For `COCCN1CCC(CNC(=O)C2(c3cc(C)cc(C)c3)CCC2)C1` (centres undefined) the value was -0.337%; for `CCCc1nc(CN2CCCC2Cn2cncn2)cs1` (centres undefined), -4.65%.

Regarding `CCCNCc1cn(C)nc1-c1cccnc1`, the Percent Effect is -0.663%.

`Cc1nc(N2CCN(C(=O)c3ccccc3)CC2)c2c(n1)c(C)nn2C`: the Percent Effect was -3.51%. For `Cc1cc(C)cc(OCCC(=O)N2CCCC(n3cncn3)C2)c1` (centres undefined) the value was -4.66%. Then `Nc1nc2nc(C3CCCN(C(=O)c4cscn4)C3)ccc2s1` (centres undefined), with 0.603%; and `O=C(Cn1cc(C(=O)O)ccc1=O)Nc1ccc(F)cc1Cl`, with -8.57%; and `CCS(=O)(=O)CCn1ccc(NC(=O)CCc2cccc(C)c2)n1`, with 2.58%. Turning to `Cc1nn(C)c(N(C)C)c1CNCC(O)COc1ccccc1` (centres undefined), the Percent Effect is -5.92%.

As for `Fc1ccc(CN2CCO[C@H]3[C@H](OCCN4CCCC4)CC[C@@H]32)cc1`, the Percent Effect amounted to 2.94%. Take `CN(C)CC(=O)N1Cc2nc(C(=O)NCc3ccncc3)oc2C1`: the Percent Effect is 4.86%. Then `Cc1nnc2n1CCN(CCS(=O)(=O)c1ccccc1)C2`, with -4.37%; and `Cc1nc(Cn2nc(C3CCNCC3)n(Cc3ccccc3)c2=O)no1`, with -2.53%; and `CCOC(=O)N1CCN(C(=O)CCn2ccc3c(OC)cccc32)CC1`, with 0.389%.

Regarding `CS(=O)(=O)N1CCC(Oc2ccc(C(=O)N3CCSCC3)cc2Cl)CC1`, the Percent Effect was 1.75%. Then `CS(=O)(=O)N1CCN(CC(O)COc2ccc(F)cc2)CC1` (centres undefined), with 1.99%; and `COCCN1C[C@@H]2CN(Cc3cccc(F)c3)CCC[C@]2(C(=O)O)C1`, with 6.95%; and `Cc1nc(COC[C@@H]2CCC[C@@]23CNCCO3)cs1`, with 19.4%.
